# RORgamma inh – ROR gamma (mouse) transcription inhibition; Drosophila S2 Gal4-RORgamma UAS-luciferase reporter, 20 h; P51450; Potency, µM (doses to about 53.6 µM), for inactives: at the top dose activity change, negative = inhibition, hits mostly inhibitors; 5.4% of 310,000 active; note: % is set by controls: 0 for no effect and ±100 for the full control effect; nearly all actives have a fitted effect of over 60% in size
# Target sequence (P51450 whole entry, looked up, the tested form may be a part): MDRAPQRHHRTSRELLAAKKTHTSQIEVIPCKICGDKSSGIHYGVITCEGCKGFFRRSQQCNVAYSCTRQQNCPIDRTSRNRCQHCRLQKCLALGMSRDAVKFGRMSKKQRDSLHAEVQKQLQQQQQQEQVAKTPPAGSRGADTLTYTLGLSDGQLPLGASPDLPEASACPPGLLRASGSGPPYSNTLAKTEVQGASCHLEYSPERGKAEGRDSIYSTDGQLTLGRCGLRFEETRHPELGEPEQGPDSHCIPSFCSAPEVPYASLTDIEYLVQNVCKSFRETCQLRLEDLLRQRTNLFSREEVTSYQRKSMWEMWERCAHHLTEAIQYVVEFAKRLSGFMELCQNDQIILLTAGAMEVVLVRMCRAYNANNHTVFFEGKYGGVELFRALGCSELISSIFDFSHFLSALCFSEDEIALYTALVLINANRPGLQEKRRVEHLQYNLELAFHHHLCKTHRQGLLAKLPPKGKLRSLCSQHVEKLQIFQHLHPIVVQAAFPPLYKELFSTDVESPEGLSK
#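 Schneider cells (Drosophila), stable Gal4 DBD–ROR gamma + UAS-luc; 1 hr cmpd preincubation; Cu2+ induction 700 uM final; 20 hr ambient; luminescence.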
# VP16 counter – Gal4-VP16 reporter inhibition counter-screen; Drosophila S2 Gal4-VP16 UAS-luciferase, luminescence, 20 h; Potency, µM (top dose mostly 53.6 µM), for the others: at the highest dose activity, negative = inhibition, hits mostly inhibitors; 3.5% of 310,000 active; AID 2546;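 note: Gal4-VP16 expression switched on by copper sulfate through the metallothionein promoter; % is set by controls: 0 for no effect and ±100 for the full control effect; nearly all actives have a fitted effect of over 50% in size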
# SW480 rereplic – induces DNA re-replication in SW480 colon adenocarcinoma cells; SW480 DNA re-replication, Hoechst DNA content imaging, 48 h; Potency, µM (highest dose often 46.1 µM), without a hit: at the highest dose re-replication activation, usual class: activators; 1.8% of 340,000 active; note: % of control where 0% means no effect; nearly all actives have a fitted effect of over 55% in size
#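 Hoechst fluorescence of nuclei (405 nm excitation, 500-530 nm emission) measured by plate-scanning imager after 48 hr compound exposure at 37 C; re-replication scored as increased number of nuclei with elevated intensity.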
# KB-3-1 tox – KB-3-1 parental cell cytotoxicity; AID 1347075; 1.4% of 400,000 active; Potency, µM (doses to about 46.1 µM), usual class: cytotoxic; KB-3-1 viability, CellTiter-Glo ATP luminescence, 72 h; note: % is set by controls: 0 for no effect and ±100 for the full control effect; nearly all actives have a fitted effect of over 60% in size
#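 KB-3-1 parental drug-naive adenocarcinoma cells in DMEM/10% FBS, incubated 72 h at 37 C with pin-transferred compounds across a concentration series. Viability by CellTiter-Glo luminescence; concentration-response curves fitted after normalization.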
# MCF10A rereplic – DNA re-replication induction in MCF 10a cells; Potency, µM (doses to about 46.1 µM), without a hit: top-dose activity, positive = re-replication, actives largely listed as activators; 2.9% of 350,000 active; MCF 10A DNA re-replication, Hoechst nuclear intensity, 48 h; note: % of control where 0% means no effect; nearly all actives have a fitted effect of over 50% in size
# KB-V1 MDR tox – kills drug-selected multidrug resistant KB-V1 cells | KB-V1 MDR cells viability, CellTiter-Glo, 72 h | Potency, µM (series often up to 46.1 µM), usual class: cytotoxic | 3.4% of 400,000 active | AID 1347076; note: % is set by controls: 0 for no effect and ±100 for the full control effect; nearly all actives have a fitted effect of over 60% in size
#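 Drug-selected KB-V1 cells, grown in DMEM lacking phenol red with 10% FBS, receive compound titrations; after three days at 37 degrees C, surviving cell ATP is quantified by CellTiter-Glo luminescence and responses normalized and curve-fitted.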
# * = called active by the depositor; i = inactive; ? = inconclusive; · = not tested or not shown; [ ] = remark or other dose. Compounds with a hit are over-represented: about 10% of the library has one in this group of screens. Calls come from the whole dose curve; as a rule, active = well fitted curve in the direction sought with a large enough effect; inconclusive = small, poorly fitted or top-dose-only effect, or another doubt; inactive = no such curve, though single readings can be large; an effect the other way counts as inactive or inconclusive. Potency is the fitted concentration of half-maximal effect.
SMILES,RORgamma inh,VP16 counter,SW480 rereplic,KB-3-1 tox,MCF10A rereplic,KB-V1 MDR tox
Cc1nc(NC(N)=S)sc1C(=O)Nc1ccccc1,11µM*,-13%,-2%,?,-3%,i
C/C(CC(=O)NCc1ccccc1)=N\NC(=O)c1cnccn1,10%,-7%,-2%,i,10%,i
COc1ccccc1N1CCN(C(=O)c2[nH]c(C(F)(F)F)nc2-c2ccccc2)CC1,·,·,·,5.8µM*,·,?
CCOc1cc(CN2CCCCC2)ccc1OC,-4%,-2%,-8%,i,3%,i
C=CCN1CC(C(=O)N(CCCN(C)C)C(=O)NCC)CC2c3cccc4[nH]cc(c34)CC21 (centres undefined),-3%,2%,-12%,·,-1%,·
S=c1[nH]c2ccccc2n1Cc1ccccc1,?,7.1µM*,26%,i,-2%,i
O=C(CN1CCC(n2nnc3ccccc32)CC1)NCc1cccs1,-4%,6%,1%,i,10%,23µM*
COc1ccc(C)cc1NC(=O)CSc1nnc(-c2ccc(Br)cc2)o1,1%,1%,20%,i,13µM*,i
COc1nn(CC(=O)N2N=C(C)CC2(O)C(F)(F)F)cc1[N+](=O)[O-] (centres undefined),3.2µM*,-1%,-3%,i,1%,i
Cc1c(NC(=O)COc2ccc(C(C)C)cc2)c(=O)n(-c2ccccc2)n1C,-1%,-12%,2%,·,?,·
CC(=O)/C(N)=N/Nc1cccc(Cl)c1,19%,7%,?,i,?,i
C/C(=N\NC(=O)C1CC1)c1ccc(Cl)cc1,32%,-12%,-10%,i,-5%,i
CC(C)c1ccc(NC(=O)Nc2nc(C(N)c3ccccc3Cl)cs2)cc1 (centres undefined),·,·,·,i,·,?
COc1cccc(/C=C/C(=O)c2ccc(C)c([N+](=O)[O-])c2)c1,51%,-16%,?,i,6.5µM*,i
CCOC(=O)C1=C(C)NC(=O)NC1c1ccc(OC)c(Cl)c1 (centres undefined),-9%,3%,-5%,i,-7%,21µM*
O=C(NCCc1cccs1)c1ccc(Cl)cc1,8.9µM*,?,-3%,i,-1%,i
CCCCn1c2ccc(F)cc2c2nnc(NN)nc21,?,14%,?,i,0.65µM*,i
O=C(NCC1CCCO1)C(=O)NCC(c1ccco1)N1CCN(c2ccc(F)cc2)CC1 (centres undefined),-5%,-4%,-61%,i,0%,8.2µM*
CCOC(=O)c1ccc(Nc2cc(C)nc(-c3ccccc3O)n2)cc1,-4%,-26%,-10%,i,-3%,i
S=C(NCc1ccc2c(c1)OCO2)NC1CC1,13µM*,?,-2%,i,-31%,i
Cc1ccc(C)c(Cn2c(=O)n(Cc3ccccc3)c(=O)c3c2c2cc(C)ccc2n3C)c1,·,·,·,i,·,?
COc1c(C)cccc1C(=O)Nc1ccc(OCC(=O)N2CCOCC2)cc1C,1.8µM*,?,2%,i,?,?
CCOC(=O)c1sc(NC(=O)CSc2nnnn2-c2ccc(C)cc2C)nc1C,-21%,5%,-6%[9.22 µM],i,?,i
CCCCSCCCNC(=O)C1CCN(Cc2nc(-c3ccc(CC)cc3)oc2C)CC1,·,·,·,i,·,i
O=c1c2ccccc2nnn1CSc1ccccc1,?,?,1%,i,0%,i
SMILES,RORgamma inh,VP16 counter,SW480 rereplic,KB-3-1 tox,MCF10A rereplic,KB-V1 MDR tox
COc1ccc(-c2nc3cc(C)ccn3c2NC(=O)c2cccc(F)c2)cc1,·,·,·,i,·,i
CCOC(=O)Cc1ccc(NC(=O)N(Cc2ccc(OC)cc2)C2CCN(C(C)=O)CC2)cc1,·,·,·,i,·,i
Cc1ccc(NC(=S)NCc2ccc3c(c2)OCO3)c(C)c1,?,-3%[0.365 µM],-2%,i,15%,i
Cc1nc(NC(=S)NC(=O)c2ccccc2)sc1C,1.3µM*,?,1%,i,1%,i
S=C(NCCc1ccccc1)Nc1cccc2cnccc12,5µM*,4.5µM*,-2%,4.1µM*,18%,8.2µM*
COc1cc(NC(=S)Nc2ccc3c(c2)OCCO3)cc(OC)c1OC,-22%,24%,-4%,i,1%,i
Cc1ccnc(NC(=O)c2ccc([N+](=O)[O-])o2)c1,?,?,5.8µM*,?,4.1µM*,i
CCN(CCO)C1CC(=O)N(c2ccccc2C)C1=O (centres undefined),4µM*,3.5µM*,?,i,?,?
Cc1ccc(-c2nnc(SCC(=O)N/N=C/c3ccccc3C(=O)O)n2-c2ccccc2)cc1,7%,-12%,·,·,·,·
COC(=O)CC1C(=O)NCCN1C(=O)CSc1nc2ccccc2c(=O)n1CC(C)C (centres undefined),11µM*,?,-5%,?,4%,i
CC(C)c1ccc(/C=N/NC(=O)c2ccccc2Cl)cc1,?,-2%,13µM*,15µM*,5.8µM*,4.6µM*
CCC(C)Cn1c(C)nc2ccccc21 (centres undefined),13µM*,13µM*,-3%,i,-5%,i
O=C(OCC1CO1)C1CCCCC1C(=O)OCC1CO1 (centres undefined),26%,1%,·,·,·,·
S=C(Nc1nc2c(s1)CCCC2)NC1CC1,1.3µM*,1.8µM*,-17%,i,-1%,i
O=C(N/N=C/c1ccc([N+](=O)[O-])cc1)c1cc(C2CC2)nc2ccccc12,12%,-35%,?,?,?,i
Cc1ccc(CNC(=O)CN2C(=O)CCn3nc(-c4ccccc4)cc32)cc1,·,·,·,i,·,i
COc1ccc(CC(=O)NC2CC(=O)N(c3ccc4c(c3)OCCO4)C2)cc1 (centres undefined),·,·,·,i,·,i
COc1ccc(C(CNC(=O)CCNS(=O)(=O)c2ccc(Br)cc2)N2CCCC2)cc1 (centres undefined),·,·,-10%,i,0%,?
CN(C)c1ccc(/C=N/N=C2/NC(=O)/C(=C/c3ccc([N+](=O)[O-])cc3)S2)cc1,2.8µM*,?,1%,?,?,?

# High-throughput results as filed in PubChem BioAssay.
